Assay results: PubChem BioAssay AID1159580 (chemical genetic matrix, 2015)
Hit rate of the full screen: of about 5,500 compounds, about 2,000 (36%) were called active. Another 18% or so got no clear call; they are omitted. Cut-off read from the data, not from the text of the source: active = normalized growth mostly below about 0.91 (no sharp cut-off); inconclusive = no clear call, values can overlap the other calls; inactive = mostly above about 0.92. Some of the results follow.

Assay: chemical genetic growth profiling, strain panel (AID 1159580);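 note: tested at 20 µM; growth read once vehicle control cultures reached saturation at 30 °C; 1 = growth at the plate median or of vehicle wells; lower values mean less growth of the strain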
Conditions: S. cerevisiae deletion strains, growth OD
[1] = locus YDL101C, strain DUN1, active compounds read low
[2] = locus YHR030C, strain SLT2, active compounds read low

Measured: normalized growth

O=C(NNC(=S)Nc1ccc(F)cc1)c1ccccc1Cl
inactive: locus YAL013W, strain DEP1, active compounds read low 0.987 | locus YBR229C, strain ROT2, active compounds read low 1 | locus YCL061C, strain MRC1, active compounds read low 1 | [1] 1.04 | locus YDL134C, strain PPH21, active compounds read low 0.976 | locus YDR150W, strain NUM1, active compounds read low 0.987 | locus YEL061C, strain CIN8, active compounds read low 0.958 | locus YGR078C, strain PAC10, active compounds read low 0.972 | locus YGR229C, strain SMI1, active compounds read low 0.97 | [2] 0.948 | locus YHR087W, strain rtc3, active compounds read low 0.977 | locus YJR043C, strain POL32, active compounds read low 1.01 | locus YJR075W, strain HOC1, active compounds read low 1.01 | locus YKL190W, strain CNB1, active compounds read low 0.966 | locus YLR039C, strain RIC1, active compounds read low 0.933 | locus YLR058C, strain SHM2 (second series), active compounds read low 0.98 | locus YLR085C, strain ARP6, active compounds read low 0.897 | locus YLR262C, strain YPT6, active compounds read low 0.963 | locus YML094W, strain GIM5, active compounds read low 0.96 | locus YMR219W, strain ESC1, active compounds read low 1.01 | locus YMR263W, strain SAP30, active compounds read low 0.977 | locus YNL128W, strain TEP1, active compounds read low 0.971 | locus YNL153C, strain GIM3, active compounds read low 1.01 | locus YNL298W, strain CLA4 (second series), active compounds read low 0.923 | locus YNL322C, strain KRE1, active compounds read low 0.997 | locus YNR030W, strain Alg12, active compounds read low 0.94 | locus YPL055C, strain LGE1, active compounds read low 0.921 | locus YPL241C, strain CIN2, active compounds read low 1.01 | locus YPR135W, strain CTF4, active compounds read low 0.982
active: locus YOL006C, strain TOP1, active compounds read low 0.629

CCOC(=O)/C(=N/Nc1c(Cl)cccc1Cl)c1csc(N)n1
active: [2] 0.69 | locus YLR113W, strain HOG1, active compounds read low 0.801 | locus YPL256C, strain CLN2, active compounds read low 0.859
inactive: locus YAR019C, strain CDC15, active compounds read low 0.968 | locus YBL105C, strain PKC1, active compounds read low 0.982 | locus YBR135W, strain CKS1, active compounds read low 0.973 | locus YBR136W, strain MEC1, active compounds read low 0.972 | locus YBR160W, strain CDC28, active compounds read low 0.984 | locus YDL017W, strain CDC7, active compounds read low 0.98 | locus YDL028C, strain MPS1, active compounds read low 0.975 | [1] 0.986 | locus YDL108W, strain KIN28, active compounds read low 0.97 | locus YDL132W, strain cdc53, active compounds read low 0.971 | locus YDL214C, strain PRR2, active compounds read low 0.89 | locus YDR052C, strain DBF4, active compounds read low 0.973 | locus YDR054C, strain cdc34, active compounds read low 0.996 | locus YDR226W, strain ADK1, active compounds read low 0.973 | locus YDR477W, strain SNF1, active compounds read low 0.864 | locus YER123W, strain YCK3, active compounds read low 0.906 | locus YER133W, strain GLC7, active compounds read low 0.868 | locus YFL009W, strain cdc4, active compounds read low 0.959 | locus YFL029C, strain CAK1, active compounds read low 0.966 | locus YFR003C, strain YPI1, active compounds read low 0.97 | locus YFR019W, strain FAB1, active compounds read low 0.971 | locus YFR028C, strain CDC14, active compounds read low 0.968 | locus YGR040W, strain KSS1, active compounds read low 0.884 | locus YGR052W, strain FMP48, active compounds read low 0.933 | locus YGR092W, strain DBF2, active compounds read low 0.834 | locus YHR079C, strain IRE1, active compounds read low 0.837 | locus YHR082C, strain KSP1, active compounds read low 0.973 | locus YHR205W, strain SCH9, active compounds read low 0.994 | locus YIL147C, strain SLN1, active compounds read low 0.968 | locus YJL095W, strain BCK1, active compounds read low 0.873 | locus YJL128C, strain PBS2, active compounds read low 0.995 | locus YJL157C, strain FAR1, active compounds read low 0.864 | locus YJR016C, strain ILV3, active compounds read low 0.976 | locus YJR066W, strain TOR1 (second series), active compounds read low 0.868 | locus YJR066W, strain TOR1, active compounds read low 0.906 | locus YKL048C, strain ELM1, active compounds read low 0.986 | locus YKL067W, strain YNK1, active compounds read low 0.892 | locus YKL101W, strain HSL1, active compounds read low 0.918 | locus YKL193C, strain SDS22, active compounds read low 0.976 | locus YKL203C, strain TOR2, active compounds read low 0.921 | locus YLR133W, strain CKI1, active compounds read low 0.913 | locus YLR403W, strain SFP1, active compounds read low 0.864 | locus YML070W, strain DAK1, active compounds read low 0.889 | locus YMR001C, strain CDC5, active compounds read low 0.976 | locus YMR205C, strain PFK2 (second series), active compounds read low 0.925 | locus YMR277W, strain FCP1, active compounds read low 0.975 | locus YNL006W, strain LST8, active compounds read low 0.968 | locus YNL020C, strain ARK1, active compounds read low 0.904 | locus YNL161W, strain CBK1, active compounds read low 0.969 | locus YNL183C, strain NPR1, active compounds read low 0.91 | locus YNL207W, strain RIO2, active compounds read low 0.947 | locus YNL222W, strain SSU72, active compounds read low 0.969 | locus YNL307C, strain MCK1 (second series), active compounds read low 0.898 | locus YOL078W, strain AVO1, active compounds read low 0.978 | locus YOL136C, strain PFK27, active compounds read low 0.893 | locus YOR061W, strain CKA2, active compounds read low 0.906 | locus YOR119C, strain RIO1, active compounds read low 0.975 | locus YOR231W, strain MKK1, active compounds read low 0.864 | locus YOR329C, strain SCD5, active compounds read low 0.975 | locus YPL031C, strain PHO85, active compounds read low 0.852 | locus YPL153C, strain RAD53, active compounds read low 0.858 | locus YPL204W, strain HRR25, active compounds read low 0.805 | locus YPL209C, strain IPL1, active compounds read low 0.973 | locus YPR025C, strain CCL1, active compounds read low 0.976 | locus YPR106W, strain ISR1, active compounds read low 0.966 | locus YPR111W, strain DBF20, active compounds read low 0.947 | strain NNK1, active compounds read low 0.97 | strain TSCII, active compounds read low 0.963
